# Source: PubChem BioAssay
# PI5P4Ka inh – inhibitors of human PI5P4K alpha | AID 652105 | hit rate 1.2% among 330,000 | P48426 | PI5P4Kalpha enzyme, ADP-Glo luminescence, 60 min; stronger effect = lower value | max response, %; active means max response of -50% or lower; inconclusive means between -30% and -50%; inactive means -30% or higher; further: value at the top dose of about 77 µM
#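 Quantitative HTS of the MLSMR library against PI5P4Kalpha with substrate. ATP added last at 5 microM final; room temperature, 60 minutes. Remaining ATP depleted, ADP converted and read as luminescence.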
# FEN1 inhibitor – human FEN1 inhibition; Potency, µM (titrated, usually from 114 µM), for the others: at the highest dose activity change, negative = inhibition, actives largely listed as inhibitors; Recombinant FEN1 flap cleavage, fluorescence, 15 min; P39748; hit rate 0.35% among 390,000; further: potency means the concentration at half of the fitted maximal effect; nearly all actives have a fitted effect of over 65% in size
# Target sequence (P39748 whole entry, looked up): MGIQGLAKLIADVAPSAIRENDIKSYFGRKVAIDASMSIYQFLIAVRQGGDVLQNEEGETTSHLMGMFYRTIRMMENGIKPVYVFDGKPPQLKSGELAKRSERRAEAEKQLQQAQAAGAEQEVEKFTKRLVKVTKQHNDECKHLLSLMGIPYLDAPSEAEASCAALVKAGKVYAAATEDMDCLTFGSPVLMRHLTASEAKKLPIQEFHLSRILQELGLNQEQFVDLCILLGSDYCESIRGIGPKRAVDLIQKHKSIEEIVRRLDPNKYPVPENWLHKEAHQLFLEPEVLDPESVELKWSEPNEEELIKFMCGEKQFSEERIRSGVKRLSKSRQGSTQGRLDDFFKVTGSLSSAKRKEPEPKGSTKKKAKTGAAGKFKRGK
#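 Compounds are tested as a concentration series against 10 nM FEN1; after a 15 min room-temperature preincubation, 50 nM substrate starts cleavage, with plate reads at 0 and 15 min. Normalized responses are fitted by a Hill equation.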
# RECQ1 helicase – RECQ1 (human) helicase inhibition; P46063; Potency, µM (doses to about 57.3 µM), inactives show at the top dose activity, negative = inhibition, hits mostly inhibitors; AID 2549; RECQ1 DNA unwinding, red fluorescence kinetic read; hit rate 0.54% among 240,000;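 further: potency means the concentration at half of the fitted maximal effect; plate controls were vehicle for no effect and no enzyme for full effect; nearly all actives have a fitted effect of over 30% in size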
#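 RECQ1T1 50 nM; forked duplex (20 bp + 30-nt ss tails) 200 nM, ATP 2 mM final; pH 8.0, 2 mM MgCl2, 2.5 ug/ml poly(dI-dC); 15 min compound preincubation; discontinuous kinetic read over 2 h at RT.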
# APE1 inh – inhibitors of human APE1 endonuclease; Potency, µM (highest dose often 65.8 µM), for inactives: at the top dose activity change, negative = inhibition, most hits filed as inhibitors; recombinant APE1, TAMRA/BHQ-2 abasic DNA cleavage fluorescence; hit rate 0.35% among 350,000; P27695;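 further: potency means the concentration at half of the fitted maximal effect; plate controls were vehicle for no effect and reference inhibitor for full effect; nearly all actives have a fitted effect of over 55% in size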
#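 Kinetic fluorescence read (525 ex/598 em nm, three reads 60 s apart) of AP-site incision; signal = third minus first read. Enzyme 0.75 nM, dual-labelled THF duplex 50 nM, compound preincubation 15 min RT.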
# KAT2A inh – blocks human GCN5L2 histone acetyltransferase; Q92830; GCN5L2 HAT assay, ThioGlo1 CoA-SH fluorescence; Potency, µM (series often up to 58.9 µM), for inactives: top-dose activity change, negative = inhibition, actives largely listed as inhibitors; hit rate 0.21% among 390,000; further: potency means the concentration at half of the fitted maximal effect
#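 Titration-based screen in which CoA formation is detected via maleimide probe ThioGlo1 (50uM) turning fluorescent on thiol reaction; substrates H3(1-25) 75uM and acetyl-CoA 70uM, GCN5L2 20nM, 20 min incubation at room temperature.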
# BLM helicase inh – inhibitors of human Bloom syndrome helicase BLM. P54132. recombinant BLM DNA unwinding, fluorescence dequenching. Potency, µM (doses to about 56.1 µM), without a hit: top-dose activity change, negative = inhibition, usual class: inhibitors. hit rate 0.2% among 350,000. AID 2528;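 further: potency means the concentration at half of the fitted maximal effect; plate controls were vehicle for no effect and no enzyme for full effect; nearly all actives have a fitted effect of over 35% in size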
# * = called active by the depositor; i = inactive; ? = inconclusive; / = no result shown; [ ] = dose if it differs, or a comment. This is a sample that favours compounds with a hit; in the whole collection about 1.5% have one here. Unless noted, the call rests on the fitted dose curve; in most records, active means well fitted curve in the direction sought with a large enough effect; inconclusive means small, poorly fitted or top-dose-only effect, or another doubt; inactive means no such curve, though single readings can be large; an effect the other way counts as inactive or inconclusive. Unless noted, on the % scale 0 is the no-effect control and ±100 the full control effect.
SMILES,PI5P4Ka inh,FEN1 inhibitor,RECQ1 helicase,APE1 inh,KAT2A inh,BLM helicase inh
O=C(O)Cc1sc(-c2ccccc2)nc1-c1ccccc1,2,4%,-5%,-2%,-20%,2%
CCOc1ccc(C(=O)N/N=C/c2ccc(-c3ccc(S(=O)(=O)Nc4ncccn4)cc3)o2)cc1,/,?,?,-7%,-10%,-11%
Cc1cc(-c2ccc(N=Nc3cc(S(=O)(=O)O)c4ccccc4c3N)c(C)c2)ccc1N=Nc1cc(S(=O)(=O)O)c2ccccc2c1N,/,/,13µM*,25µM*,/,/
Cc1cccc(OCC(=O)N/N=C/C=C/c2ccco2)c1,-76*,-7%,-5%,-2%,?,?
Cc1ccc(NS(=O)(=O)c2ccc3c(c2)CC(=O)N3)c(C)c1,-4,2%,/,31%,25µM*,-1%
Cc1ccc(NC(=O)CN2C(=O)N/C(=C\c3cccn3-c3ccc([S+](N)(=O)[O-])cc3)C2=O)cc1,/,/,/,7%,/,/
CC(C)(C)C(=O)C(Oc1ccc(Cl)cc1)n1ccnc1 (stereo not drawn),/,/,/,/,1%,6%
CCOc1c2ccc(C(=O)NCc3ccco3)cc2nn1CCOC,4,15%,-13%,-1%,28µM*,-4%
CC1(C)CC(=O)C(C(c2ccc(F)cc2)C2C(=O)CC(C)(C)CC2=O)C(=O)C1,7,-2%,-6%,12%,-5%,-7%
Cc1nn(C)cc1/C=C1\SC(=S)NC1=O,-82*,10%,i,?,-1%,-3%
COc1ccc(C=C2SC(=S)NC2=O)c(OC)c1OC,-64*,-10%,/,/,/,/
CC1=C(C#N)C(=O)N(C2CCS(=O)(=O)C2)C(=O)/C1=C\c1ccc(C)o1 (stereo not drawn),/,/,22µM*,18µM*,?,?
O=C(O)c1[nH]n(-c2ccc(S(=O)(=O)O)cc2)c(=O)c1N=Nc1ccc(S(=O)(=O)O)cc1,/,-17%,/,/,/,/
O=c1cc(-c2cccc(O)c2O)oc2ccccc12,/,/,6.3µM*,-6%,/,0%
N#Cc1c(=O)c2nc(NCCCO)ncc2n2c(=O)c3ccccc3[nH]c12,-65*,?,-14%,?,-19%,-20%
COc1cc(C2c3cc4c(cc3C(OC3OC5COC(C)O[C@@H]5C(O)C3O)C3COC(=O)C23)OCO4)cc(OC)c1O (stereo partly drawn),/,/,-4%,13%,13%,4%
O=S(=O)(Nc1ccc(Cl)cc1NS(=O)(=O)c1ccccc1)c1ccccc1,3,-4%,/,/,/,/
O=C(Nc1cccc(Cl)c1Cl)c1cc(S(=O)(=O)N2CCCCC2)ccc1F,/,-4%,/,/,-8%,-3%
COC(=O)C[C@H]1c2ccccc2C2=C(C[C@@H](C)[C@H]3C(=O)NC(=O)[C@@H]23)N1C(=O)OC,/,/,10%[11.5 µM],-2%[12.4 µM],/,3%[12.4 µM]
O=C(Nc1ccc(Cl)cc1C(=O)O)c1ccc2c(c1)C(=O)N(Cc1ccco1)C2=O,-75*,?,4%,1%,-4%,-26%
O=C(N/N=C/c1c[nH]c2ccccc12)c1cc(-c2ccccc2)n[nH]1,-4,-18%,25µM*,8%,-4%,-19%
ON=C1c2cc(OCCN3CCCCC3)ccc2-c2ccc(OCCN3CCCCC3)cc21,-14,32µM*,/,?,-10%,69%
COc1ccc(-c2nnc3n2N=C(c2c(OC)cccc2OC)CS3)cc1OC,/,/,-14%,-2%,/,-4%
CCc1ccc(NC(=O)CC2C(=O)N(c3ccc(C)cc3)C(=O)N2C2CCCC2)cc1 (stereo not drawn),/,-19%,/,/,-6%,-7%
O=C1NN(c2ccccc2)C(=O)/C1=C\c1coc2ccc(O)cc2c1=O,-68*,-8%,-11%,-2%,-2%,-8%
SMILES,PI5P4Ka inh,FEN1 inhibitor,RECQ1 helicase,APE1 inh,KAT2A inh,BLM helicase inh
S=c1[nH]c(-c2ccccc2)cs1,-70*,0%,-1%,4%,-30%,1%
COc1ccc(-c2nc(CCNC(=O)c3c(F)cccc3Cl)cs2)cc1,/,-11%,/,/,-5%,1%
COc1ccc(SCCN2CCN(CCc3ccccc3)CCC2=O)cc1,/,5%,-13%,-1%,/,-2%
COc1cc(/C=N/NC(=O)COc2c(C)cc([N+](=O)[O-])cc2C)ccc1OC(=O)c1ccccc1,4,-4%,28µM*,8%,-6%,-5%
O=C(COC(=O)CCN1C(=O)/C(=C\C=C\c2ccccc2)SC1=S)Nc1cc(F)ccc1F,-51*,-3%,-18%,2%,-10%,-15%
Cn1nnnc1SCC1=C(C(=O)O)N2C(=O)C(NC(=O)C(O)c3ccccc3)C2SC1 (stereo not drawn),/,/,i,-1%,10%,-8%
Nc1ccccc1N=c1ssnc1Cl,?,1%,-15%,10%,28µM*,-2%
CCOC(=O)N1CC(C)N(/[N+]([O-])=N/Oc2ccc([N+](=O)[O-])cc2[N+](=O)[O-])CC1C (stereo not drawn),/,2%,-15%,2%,/,-5%
Brc1ccc(C=C2C=c3ccccc3=C2)cc1,/,-33%,/,/,/,/
Oc1cccc(/C=N/NC(=S)Nc2cccnc2)c1O,-66*,?,?,?,-1%,-20%
NC(=S)N/N=C/c1cn(-c2ccccc2)nc1-c1cccnc1,-54*,?,-2%,0%,-9%,-2%
COc1cc(/C=N/NC(N)=O)ccc1OCC(=O)Nc1ccc(C)c(C)c1,6,?,-3%,5%,-2%,10µM*
CCCCn1c(C)cc2c(c1=O)C1O[C@](c3ccc(OC)cc3)(Cc3cc(OC)c(OC)cc31)O2,/,/,/,4.3µM*,0%[12.7 µM],-11%[12.4 µM]
CC(=O)C1=C(c2ccccc2)NC(=S)NC1c1ccc(O)c(O)c1 (stereo not drawn),7,-3%,?,13µM*,-11%,-16%
C=C1C=C(C)n2ncc(C(=O)Nc3ccc(NC(C)=O)c(Cl)c3)c2N1,/,17%,/,/,/,/
